From PMC11062922 (Nature Chemical Biology, 2023)
Where two headings read alike, the source gives them in different places.

Key:
Design in all cases: species or system human, MV4-11 + K-562 + COLO205 + SK-N-BE2 + OVCAR-8
CDK7 = conditions: read-out: apparent Kd, compound concentrations: 100 nM and 1000 nM (sheet 'Samples'), n = 1
EPHA4 = conditions: read-out: apparent Kd; compound concentrations: 100 nM and 1000 nM (sheet 'Samples'), CATDS: 4.9130602297819598E-2; n = 1
EPHA5 = conditions: read-out: apparent Kd, compound concentrations: 100 nM and 1000 nM (sheet 'Samples'), n = 1
EPHB2 = conditions: read-out: apparent Kd; compound concentrations: 100 nM and 1000 nM (sheet 'Samples'), CATDS: 5.6373238091853198E-2; n = 1
EPHB4 = conditions: read-out: apparent Kd, compound concentrations: 100 nM and 1000 nM (sheet 'Samples'), n = 1
ERCC2 = conditions: read-out: apparent Kd, compound concentrations: 100 nM and 1000 nM (sheet 'Samples'), n = 1
FER = conditions: read-out: apparent Kd, compound concentrations: 100 nM and 1000 nM (sheet 'Samples'), n = 1
GAK = conditions: read-out: apparent Kd, compound concentrations: 100 nM and 1000 nM (sheet 'Samples'), n = 1
GSK3A = conditions: read-out: apparent Kd, compound concentrations: 100 nM and 1000 nM (sheet 'Samples'), n = 1
PIK3CB = conditions: read-out: apparent Kd, compound concentrations: 100 nM and 1000 nM (sheet 'Samples'), n = 1
PRKAA1 = conditions: read-out: apparent Kd; compound concentrations: 100 nM and 1000 nM (sheet 'Samples'), CATDS: 4.9195025679132399E-2; n = 1
PRKAG2 = conditions: read-out: apparent Kd; compound concentrations: 100 nM and 1000 nM (sheet 'Samples'), CATDS: 5.0151658649726198E-2; n = 1
PTK2B = conditions: read-out: apparent Kd; compound concentrations: 100 nM and 1000 nM (sheet 'Samples'), CATDS: 5.5106996532726202E-2; n = 1
PTK2 = conditions: read-out: apparent Kd; compound concentrations: 100 nM and 1000 nM (sheet 'Samples'), CATDS: 5.55941477403585E-2; n = 1
RPS6KA6 = conditions: read-out: apparent Kd; compound concentrations: 100 nM and 1000 nM (sheet 'Samples'), CATDS: 5.82257386615097E-2; n = 1
TNK1 = conditions: read-out: apparent Kd, compound concentrations: 100 nM and 1000 nM (sheet 'Samples'), n = 1
TNK2 = conditions: read-out: apparent Kd, compound concentrations: 100 nM and 1000 nM (sheet 'Samples'), n = 1
CDKL5 = conditions: read-out: apparent Kd; compound concentrations: 100 nM and 1000 nM (sheet 'Samples'), CATDS: 0.17547829897004599; n = 1
MAPK11 = conditions: read-out: apparent Kd; compound concentrations: 100 nM and 1000 nM (sheet 'Samples'), CATDS: 0.67677633408210103; n = 1
MAPK14 = conditions: read-out: apparent Kd, compound concentrations: 100 nM and 1000 nM (sheet 'Samples'), n = 1
MAPKAPK2 = conditions: read-out: apparent Kd, compound concentrations: 100 nM and 1000 nM (sheet 'Samples'), n = 1
PIK3C3 = conditions: read-out: apparent Kd; compound concentrations: 100 nM and 1000 nM (sheet 'Samples'), CATDS: 0.106578843558364; n = 1
CIT = conditions: read-out: apparent Kd; compound concentrations: 100 nM and 1000 nM (sheet 'Samples'), CATDS: 7.5521196037373797E-2; n = 1
CSNK1A1 = conditions: read-out: apparent Kd; compound concentrations: 100 nM and 1000 nM (sheet 'Samples'), CATDS: 4.0949734681157798E-2; n = 1
CSNK1D = conditions: read-out: apparent Kd; compound concentrations: 100 nM and 1000 nM (sheet 'Samples'), CATDS: 7.5353596099526104E-2; n = 1
CSNK1E = conditions: read-out: apparent Kd; compound concentrations: 100 nM and 1000 nM (sheet 'Samples'), CATDS: 5.67501120580748E-2; n = 1
DDR1 = conditions: read-out: apparent Kd; compound concentrations: 100 nM and 1000 nM (sheet 'Samples'), CATDS: 5.04347105241187E-2; n = 1
DDR2 = conditions: read-out: apparent Kd; compound concentrations: 100 nM and 1000 nM (sheet 'Samples'), CATDS: 3.97356163806874E-2; n = 1
MAPK10 = conditions: read-out: apparent Kd; compound concentrations: 100 nM and 1000 nM (sheet 'Samples'), CATDS: 4.34774071226985E-2; n = 1
MAPK9 = conditions: read-out: apparent Kd; compound concentrations: 100 nM and 1000 nM (sheet 'Samples'), CATDS: 4.6959741652320801E-2; n = 1
NLK = conditions: read-out: apparent Kd; compound concentrations: 100 nM and 1000 nM (sheet 'Samples'), CATDS: 4.75025353654299E-2; n = 1
RIPK2 = conditions: read-out: apparent Kd; compound concentrations: 100 nM and 1000 nM (sheet 'Samples'), CATDS: 0.10770613005205; n = 1

Which potency estimated from few doses (CDK7; CATDS: 6.6688716966174802E-2) does the source give for `COc1ccc(Nc2nccc(N3CCC(NC(=O)C(C)c4ccc(Cl)cc4)C3)n2)cc1` (centres unmarked) [GSK1379735A] here?
Its potency estimated from few doses is 0.733 µM.

What about the potency estimated from few doses (EPHA4) of the same compound?
The potency estimated from few doses was 1.41 µM.

What about the potency estimated from few doses (EPHA5; CATDS: 4.6938657100171297E-2) of the same compound?
The potency estimated from few doses was 1.6 µM.

What about the potency estimated from few doses (EPHB2) of the same compound?
The potency estimated from few doses was 1.02 µM.

And the potency estimated from few doses (EPHB4; CATDS: 6.1848145802902502E-2)?
The potency estimated from few doses was 0.846 µM.

What about the potency estimated from few doses (ERCC2; CATDS: 7.18018036860264E-2) of the same compound?
The potency estimated from few doses was 0.641 µM.

And the potency estimated from few doses (FER; CATDS: 6.7369227307756602E-2)?
Its potency estimated from few doses is 0.719 µM.

And the potency estimated from few doses (GAK; CATDS: 6.1535147387706803E-2)?
Its potency estimated from few doses is 0.854 µM.

What about the potency estimated from few doses (GSK3A; CATDS: 4.87406111355713E-2) of the same compound?
The potency estimated from few doses was 1.44 µM.

And the potency estimated from few doses (PIK3CB; CATDS: 5.9648096714639699E-2)?
Its potency estimated from few doses is 0.91 µM.

What about the potency estimated from few doses (PRKAA1) of the same compound?
Its potency estimated from few doses is 1.41 µM.

What about the potency estimated from few doses (PRKAG2) of the same compound?
Its potency estimated from few doses is 1.34 µM.

What about the potency estimated from few doses (PTK2B) of the same compound?
The potency estimated from few doses was 1.08 µM.

And the potency estimated from few doses (PTK2)?
The potency estimated from few doses was 1.06 µM.

What about the potency estimated from few doses (RPS6KA6) of the same compound?
The potency estimated from few doses was 0.956 µM.

And the potency estimated from few doses (TNK1; CATDS: 9.1910216493779603E-2)?
The potency estimated from few doses was 0.43 µM.

And the potency estimated from few doses (TNK2; CATDS: 8.5615413066405396E-2)?
The potency estimated from few doses was 0.479 µM.

For `Cl.Nc1c(C(=O)c2cccc(-c3ccncc3)c2)cnn1-c1ccc(F)cc1F` [RO1166300-001], which potency estimated from few doses (CDKL5) is on record?
The potency estimated from few doses was 1.83 µM.

And the potency estimated from few doses (MAPK11)?
The potency estimated from few doses was 0.0823 µM.

What about the potency estimated from few doses (MAPK14; CATDS: 0.205012911986655) of the same compound?
The potency estimated from few doses was 1.06 µM.

And the potency estimated from few doses (MAPKAPK2; CATDS: 0.2534240729319)?
The potency estimated from few doses was 0.584 µM.

Which results are given for `O=c1cc(N2CCOCC2)nc2n(Cc3cccc(Cl)c3Cl)ccn12` [GSK2286295A]?
potency estimated from few doses (CDK7; CATDS: 8.4335056049156601E-2): 0.923 µM; potency estimated from few doses (EPHA5; CATDS: 7.2696381065974702E-2): 1.36 µM; potency estimated from few doses (EPHB4; CATDS: 7.5541211933236804E-2): 1.22 µM; potency estimated from few doses (ERCC2; CATDS: 9.6102785253179598E-2): 0.687 µM; potency estimated from few doses (FER; CATDS: 7.77606230380051E-2): 1.13 µM; potency estimated from few doses (GAK; CATDS: 7.8204164782115004E-2): 1.11 µM; potency estimated from few doses (GSK3A; CATDS: 7.5555777377750599E-2): 1.22 µM; potency estimated from few doses (PIK3C3): 0.554 µM; potency estimated from few doses (PIK3CB; CATDS: 0.68027770173125801): 0.0218 µM; potency estimated from few doses (TNK1; CATDS: 9.2477692433592898E-2): 0.747 µM; potency estimated from few doses (TNK2; CATDS: 8.9325991753534395E-2): 0.807 µM

How did the potency estimated from few doses (CIT) turn out when `Nc1nccc(-c2c(-c3ccc(F)cc3)ncn2C2CCN(Cc3ccccc3)CC2)n1` [SB-219980] was run?
The potency estimated from few doses was 0.142 µM.

What about the potency estimated from few doses (CSNK1A1) of the same compound?
Its potency estimated from few doses is 1.79 µM.

And the potency estimated from few doses (CSNK1D)?
The potency estimated from few doses was 0.143 µM.

What about the potency estimated from few doses (CSNK1E) of the same compound?
The potency estimated from few doses was 0.362 µM.

What about the potency estimated from few doses (DDR1) of the same compound?
The potency estimated from few doses was 0.584 µM.

And the potency estimated from few doses (DDR2)?
Its potency estimated from few doses is 2.23 µM.

What about the potency estimated from few doses (ERCC2; CATDS: 0.16888440143106601) of the same compound?
Its potency estimated from few doses is 0.0261 µM.

And the potency estimated from few doses (MAPK10)?
Its potency estimated from few doses is 1.23 µM.

What about the potency estimated from few doses (MAPK14; CATDS: 0.113663446643848) of the same compound?
The potency estimated from few doses was 0.0536 µM.

What about the potency estimated from few doses (MAPK9) of the same compound?
The potency estimated from few doses was 0.814 µM.

And the potency estimated from few doses (MAPKAPK2; CATDS: 8.6501611072326803E-2)?
Its potency estimated from few doses is 0.0993 µM.

And the potency estimated from few doses (NLK)?
The potency estimated from few doses was 0.77 µM.

And the potency estimated from few doses (RIPK2)?
Its potency estimated from few doses is 0.06 µM.

What about the potency estimated from few doses (TNK1; CATDS: 0.18410889385923901) of the same compound?
The potency estimated from few doses was 0.0227 µM.

And the potency estimated from few doses (TNK2; CATDS: 0.19568733735508301)?
The potency estimated from few doses was 0.0207 µM.
